# PubChem BioAssay (Tox21)
# Values joined by “and” are separate entries in the source; they are usually repeats but may differ in a detail not shown here. Identical values can stand only once. Records with an inconclusive call do not appear. A call without a number means that no potency is given here. Active and inactive are the calls of the source. The call rests on the fitted dose curve; in most records, active means well fitted curve in the direction sought with a large enough effect in the repeat runs; inconclusive means weak or mixed curves; inactive means no such curve, though single readings can be large; an effect the other way counts as inactive or inconclusive.
# Legend:
# [1] = molecular target: Cytochrome P450 2C19 (Homo sapiens) (UniProt P33261); assay: Cytochrome P450 Family 2 Subfamily C Member 19 (CYP2C19) small molecule antagonists: luciferase reporter qHTS assay (AID 1671197); details: P450-Glo CYP2C19 enzyme, luciferin luminescence, 1 h; series mostly up to 52.9 µM; further: nearly all actives have a fitted effect of over 65% in size
# Sequence of Cytochrome P450 2C19 (Homo sapiens) (P33261 whole entry, looked up): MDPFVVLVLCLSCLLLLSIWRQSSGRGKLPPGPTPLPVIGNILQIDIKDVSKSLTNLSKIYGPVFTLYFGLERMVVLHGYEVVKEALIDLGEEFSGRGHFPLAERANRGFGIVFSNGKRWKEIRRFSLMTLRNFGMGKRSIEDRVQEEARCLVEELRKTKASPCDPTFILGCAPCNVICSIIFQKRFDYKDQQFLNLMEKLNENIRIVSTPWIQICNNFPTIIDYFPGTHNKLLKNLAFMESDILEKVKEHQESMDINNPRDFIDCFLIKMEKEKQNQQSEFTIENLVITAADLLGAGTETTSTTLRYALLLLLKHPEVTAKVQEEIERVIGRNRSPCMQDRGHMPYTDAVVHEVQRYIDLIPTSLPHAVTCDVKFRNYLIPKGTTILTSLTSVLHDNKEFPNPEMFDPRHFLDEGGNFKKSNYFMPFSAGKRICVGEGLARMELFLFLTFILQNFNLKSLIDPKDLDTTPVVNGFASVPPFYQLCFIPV
# In short: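 CYP2C19 P450-Glo, 1536-well qHTS. Cpd + enzyme/proluciferin substrate 10 min RT; + NADPH regen, 37C 1 h; stop with luciferin detection reagent, 20 min RT, luminescence (RLU). Pos ctrl ketoconazole.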
# [2] = molecular target: Cytochrome P450 2C9 (Homo sapiens) (UniProt P11712); assay: Cytochrome P450 Family 2 Subfamily C Member 9 (CYP2C9) small molecule antagonists: luciferase reporter qHTS assay (AID 1671198); details: P450-Glo CYP2C9 enzyme assay, luciferin luminescence; series mostly up to 115 µM; further: nearly all actives have a fitted effect of over 50% in size
# Sequence of Cytochrome P450 2C9 (Homo sapiens) (P11712 whole entry, looked up): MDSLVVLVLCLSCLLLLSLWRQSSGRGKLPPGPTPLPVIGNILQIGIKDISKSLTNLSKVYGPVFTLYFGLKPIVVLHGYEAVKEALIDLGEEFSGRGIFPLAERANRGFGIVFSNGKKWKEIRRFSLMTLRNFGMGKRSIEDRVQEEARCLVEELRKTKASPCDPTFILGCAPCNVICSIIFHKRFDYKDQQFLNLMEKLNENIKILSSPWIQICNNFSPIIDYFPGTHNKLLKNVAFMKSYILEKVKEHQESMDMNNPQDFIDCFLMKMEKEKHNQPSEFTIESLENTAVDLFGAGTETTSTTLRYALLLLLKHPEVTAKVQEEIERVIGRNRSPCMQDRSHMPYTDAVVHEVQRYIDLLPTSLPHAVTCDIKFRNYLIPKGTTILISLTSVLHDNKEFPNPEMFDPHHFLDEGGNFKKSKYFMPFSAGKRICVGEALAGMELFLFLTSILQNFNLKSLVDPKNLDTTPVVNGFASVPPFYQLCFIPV
# In short: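 Enzyme-substrate mix preincubated with compound 10 min at room temperature; reaction started with NADPH regeneration solution, 1 h 37C. Luminescent luciferin product read after 20 min detection reagent.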
# [3] = molecular target: Voltage-gated inwardly rectifying potassium channel KCNH2 (Homo sapiens) (UniProt Q12809); assay: Human Ether-a-go-go-Related Gene (hERG) channel small molecule antagonists: fluorescence cell-based qHTS assay (AID 1671200); details: hERG-U2OS cells, FluxOR thallium flux fluorescence; series mostly up to 76.8 µM;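 further: hERG-expressing U2OS cells given a thallium stimulus after FluxOR II dye loading; nearly all actives have a fitted effect of over 50% in size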
# Sequence of Voltage-gated inwardly rectifying potassium channel KCNH2 (Homo sapiens) (Q12809 whole entry, looked up): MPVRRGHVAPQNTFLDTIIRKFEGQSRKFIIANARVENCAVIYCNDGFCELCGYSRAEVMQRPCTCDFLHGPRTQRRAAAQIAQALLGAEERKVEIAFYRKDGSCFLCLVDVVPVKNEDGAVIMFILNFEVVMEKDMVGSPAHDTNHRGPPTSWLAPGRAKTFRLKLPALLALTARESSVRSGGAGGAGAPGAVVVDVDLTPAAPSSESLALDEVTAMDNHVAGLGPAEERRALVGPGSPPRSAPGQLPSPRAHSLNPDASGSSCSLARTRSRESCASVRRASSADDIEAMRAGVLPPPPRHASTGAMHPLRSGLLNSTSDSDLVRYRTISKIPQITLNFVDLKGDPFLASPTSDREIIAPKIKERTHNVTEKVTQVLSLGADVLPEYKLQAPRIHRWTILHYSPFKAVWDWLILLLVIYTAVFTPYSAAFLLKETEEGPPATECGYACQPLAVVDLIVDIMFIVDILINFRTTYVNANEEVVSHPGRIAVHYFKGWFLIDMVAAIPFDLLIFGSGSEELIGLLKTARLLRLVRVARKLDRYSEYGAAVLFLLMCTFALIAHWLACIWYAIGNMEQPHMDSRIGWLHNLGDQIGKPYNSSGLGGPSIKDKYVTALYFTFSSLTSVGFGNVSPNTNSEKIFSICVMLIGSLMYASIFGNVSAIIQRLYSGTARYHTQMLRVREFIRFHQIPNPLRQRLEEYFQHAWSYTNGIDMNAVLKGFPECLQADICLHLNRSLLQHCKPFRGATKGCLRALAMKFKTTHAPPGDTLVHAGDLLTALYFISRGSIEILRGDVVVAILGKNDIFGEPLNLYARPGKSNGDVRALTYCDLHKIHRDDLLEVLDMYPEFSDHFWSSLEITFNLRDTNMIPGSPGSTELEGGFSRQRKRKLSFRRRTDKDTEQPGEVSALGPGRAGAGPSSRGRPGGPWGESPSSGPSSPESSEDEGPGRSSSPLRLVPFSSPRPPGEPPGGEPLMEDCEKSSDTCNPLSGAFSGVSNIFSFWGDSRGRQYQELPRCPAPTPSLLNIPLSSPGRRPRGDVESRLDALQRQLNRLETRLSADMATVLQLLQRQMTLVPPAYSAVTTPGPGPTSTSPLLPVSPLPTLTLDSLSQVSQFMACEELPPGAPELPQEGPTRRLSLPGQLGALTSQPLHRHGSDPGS
# In short: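 Kinetic two-minute fluorescence traces, sampled at 1 s, were collected following thallium stimulus of U2OS cells (1000 per well) that had been cultured overnight at 37 C and loaded with FluxOR II.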
# [4] = molecular target: Cytochrome P450 3A4 (Homo sapiens) (UniProt P08684); assay: Cytochrome P450 Family 3 Subfamily A Member 4 (CYP3A4) small molecule antagonists: luciferase reporter qHTS assay (AID 1671201); details: P450-Glo CYP3A4 enzyme, luciferin luminescence, 1 h; series mostly up to 115 µM; further: nearly all actives have a fitted effect of over 50% in size; further: potency means the concentration at half of the fitted maximal effect
# Sequence of Cytochrome P450 3A4 (Homo sapiens) (P08684 whole entry, looked up): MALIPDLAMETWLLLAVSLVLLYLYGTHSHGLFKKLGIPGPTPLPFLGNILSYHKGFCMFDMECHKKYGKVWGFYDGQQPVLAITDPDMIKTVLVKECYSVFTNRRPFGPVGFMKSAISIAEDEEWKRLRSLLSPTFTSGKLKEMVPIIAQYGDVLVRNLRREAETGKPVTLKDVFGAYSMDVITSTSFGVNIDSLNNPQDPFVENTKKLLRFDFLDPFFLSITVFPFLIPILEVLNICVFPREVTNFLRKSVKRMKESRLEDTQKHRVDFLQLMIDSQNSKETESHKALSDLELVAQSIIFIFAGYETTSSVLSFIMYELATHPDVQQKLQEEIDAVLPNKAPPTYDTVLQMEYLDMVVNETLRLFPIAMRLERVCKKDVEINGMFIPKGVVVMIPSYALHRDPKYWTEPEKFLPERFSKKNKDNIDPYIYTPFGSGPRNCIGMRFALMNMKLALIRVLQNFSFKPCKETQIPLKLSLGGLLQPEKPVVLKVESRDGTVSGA
# In short: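 Proluciferin-to-luciferin conversion by CYP3A4, NADPH-regenerated, 1 h RT; luminescence read as RLU. Ketoconazole as control.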
# [5] = molecular target: Cytochrome P450 1A2 (Homo sapiens) (UniProt P05177); assay: Cytochrome P450 Family 1 Subfamily A Member 2 (CYP1A2) small molecule antagonists: luciferase reporter qHTS assay (AID 1671199); details: P450-Glo CYP1A2 enzyme, luciferin luminescence, 1 h; series mostly up to 53 µM; further: nearly all actives have a fitted effect of over 50% in size; further: potency means the concentration at half of the fitted maximal effect
# Sequence of Cytochrome P450 1A2 (Homo sapiens) (P05177 whole entry, looked up): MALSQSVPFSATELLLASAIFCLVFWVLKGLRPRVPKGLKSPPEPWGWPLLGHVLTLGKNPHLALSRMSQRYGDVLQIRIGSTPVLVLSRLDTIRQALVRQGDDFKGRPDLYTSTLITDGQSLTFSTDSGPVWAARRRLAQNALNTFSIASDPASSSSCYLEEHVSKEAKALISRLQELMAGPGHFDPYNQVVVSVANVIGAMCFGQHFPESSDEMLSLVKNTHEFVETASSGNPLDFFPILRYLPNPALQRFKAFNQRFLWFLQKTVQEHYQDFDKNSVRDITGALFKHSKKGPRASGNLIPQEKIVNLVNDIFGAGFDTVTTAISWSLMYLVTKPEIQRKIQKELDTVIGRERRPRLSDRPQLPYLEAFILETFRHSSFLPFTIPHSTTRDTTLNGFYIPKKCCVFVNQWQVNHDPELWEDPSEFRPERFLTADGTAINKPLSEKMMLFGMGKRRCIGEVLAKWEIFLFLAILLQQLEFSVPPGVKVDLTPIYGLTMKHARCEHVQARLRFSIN
# In short: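 Steps: enzyme-substrate mix dispensed; test compounds and furafylline control pinned in; 10 min room temperature; NADPH regeneration solution added, 1 h; reaction stopped with luciferin detection reagent; luminescence read after 20 min.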
# [6] = molecular target: Cytochrome P450 2D6 (Homo sapiens) (UniProt P10635); assay: Cytochrome P450 Family 2 Subfamily D Member 6 (CYP2D6) small molecule antagonists: luciferase reporter qHTS assay (AID 1671196); details: P450-Glo CYP2D6 enzyme assay, luciferin luminescence, 1 h; series mostly up to 115 µM; further: nearly all actives have a fitted effect of over 50% in size
# Sequence of Cytochrome P450 2D6 (Homo sapiens) (P10635 whole entry, looked up): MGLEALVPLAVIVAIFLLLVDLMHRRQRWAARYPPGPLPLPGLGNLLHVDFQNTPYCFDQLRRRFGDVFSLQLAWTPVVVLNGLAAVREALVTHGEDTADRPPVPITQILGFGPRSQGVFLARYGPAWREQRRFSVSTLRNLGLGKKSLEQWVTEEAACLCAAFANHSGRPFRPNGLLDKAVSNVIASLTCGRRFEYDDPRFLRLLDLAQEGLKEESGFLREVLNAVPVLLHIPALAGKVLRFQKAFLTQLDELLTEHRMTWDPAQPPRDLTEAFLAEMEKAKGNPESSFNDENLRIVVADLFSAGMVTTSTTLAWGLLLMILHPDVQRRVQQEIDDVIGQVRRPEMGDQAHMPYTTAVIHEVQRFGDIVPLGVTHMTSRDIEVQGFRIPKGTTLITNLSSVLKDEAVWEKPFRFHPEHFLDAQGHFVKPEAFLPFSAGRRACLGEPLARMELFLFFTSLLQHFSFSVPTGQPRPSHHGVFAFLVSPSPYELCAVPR
# In short: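 Test chemicals meet CYP2D6 plus proluciferin substrate (10 min, RT); NADPH regenerating solution then drives turnover for 1 h. Detection reagent halts the reaction; luminescence measured after 20 min.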
SMILES,Potency [1],Potency [2],Potency [3],Potency [4],Potency [5],Potency [6]
c1ccc([C@H]2CN3CCSC3=N2)cc1,inactive,inactive,inactive,inactive,,
O=C(O)c1ccccc1OP(=O)(O)O,inactive,inactive,inactive,inactive,27.5 µM (active),
N=C(N)c1ccccc1,inactive,inactive,inactive,inactive,inactive,
O=C1CCCCCCCCCCCN1,,,inactive,3.55 µM (active) and 7.96 µM (active),70.9 µM (active),inactive
CC(=O)OCC(CCn1cnc2cnc(N)nc21)COC(C)=O,inactive,inactive,,inactive,,
CC(=O)OCC(=O)[C@@]1(O)CCC2C3CCC4=CC(=O)CC[C@]4(C)C3[C@@H](O)C[C@@]21C (stereo not given in full),inactive,,inactive,inactive,inactive,
